# Experimental data as given in paper PMC4336329 (PLoS ONE, 2015).
# In all, about 310,000 compounds went through this assay and about 14,000 (4.5%) showed an effect of 50% or more. Effects have a minus sign here. This is one part of a sample in which strong results are shown more often than they occur.
# Target: human ether-à-go-go-related gene (hERG) potassium channel (human, UniProt Q12809)
# Experiment: primary screen, population patch clamp on CHO cells stably expressing hERG; higher = less effect of the substance
# 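Further: peak tail current of the secondary pulse compared with the same well before compound.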
# human ether-à-go-go-related gene (hERG) potassium channel, sequence (Q12809 whole entry, looked up): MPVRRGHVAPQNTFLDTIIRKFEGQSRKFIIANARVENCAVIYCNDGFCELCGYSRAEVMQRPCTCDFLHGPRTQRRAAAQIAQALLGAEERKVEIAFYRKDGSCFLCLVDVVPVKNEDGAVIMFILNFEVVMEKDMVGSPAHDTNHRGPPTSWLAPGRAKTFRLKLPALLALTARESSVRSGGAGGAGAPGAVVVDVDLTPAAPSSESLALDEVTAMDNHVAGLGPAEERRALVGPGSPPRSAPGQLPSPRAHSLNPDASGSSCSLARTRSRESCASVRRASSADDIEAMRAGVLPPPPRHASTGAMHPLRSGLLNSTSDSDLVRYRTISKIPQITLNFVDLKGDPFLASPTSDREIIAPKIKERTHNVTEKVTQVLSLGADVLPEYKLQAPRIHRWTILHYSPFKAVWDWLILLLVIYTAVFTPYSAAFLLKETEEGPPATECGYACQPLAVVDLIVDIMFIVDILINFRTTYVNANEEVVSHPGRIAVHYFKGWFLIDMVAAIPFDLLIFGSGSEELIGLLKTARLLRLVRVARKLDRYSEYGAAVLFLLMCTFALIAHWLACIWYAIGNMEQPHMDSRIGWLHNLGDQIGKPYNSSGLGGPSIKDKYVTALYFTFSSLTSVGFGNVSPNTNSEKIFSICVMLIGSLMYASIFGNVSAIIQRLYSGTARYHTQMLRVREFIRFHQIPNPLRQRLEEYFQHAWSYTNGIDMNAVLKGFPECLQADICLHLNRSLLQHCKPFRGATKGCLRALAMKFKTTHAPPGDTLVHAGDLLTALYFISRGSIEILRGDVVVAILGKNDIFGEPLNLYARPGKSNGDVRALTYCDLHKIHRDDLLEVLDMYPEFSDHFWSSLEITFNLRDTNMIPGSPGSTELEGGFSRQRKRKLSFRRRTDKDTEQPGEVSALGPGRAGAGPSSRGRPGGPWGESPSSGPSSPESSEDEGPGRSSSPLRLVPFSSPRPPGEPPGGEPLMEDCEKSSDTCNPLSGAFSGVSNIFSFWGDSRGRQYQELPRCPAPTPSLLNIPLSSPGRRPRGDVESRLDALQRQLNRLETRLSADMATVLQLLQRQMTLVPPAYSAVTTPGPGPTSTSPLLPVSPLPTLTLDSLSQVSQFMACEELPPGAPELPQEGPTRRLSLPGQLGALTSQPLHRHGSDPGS
row,SMILES,"hERG current change (%, negative = inhibition) at 10uM [%]"
1,Cc1nc2ccccc2n1CCc1nc2c3ccccc3nc(SCC(=O)NCc3ccco3)n2n1,-60
2,CCOc1cc(/C=N/n2c(COc3ccccc3)n[nH]c2=S)ccc1O,24.4
3,Cc1cc(N/N=C/c2ccccc2O)nc(N2CCOCC2)n1,6.96
4,Cc1ccc(OCC(=O)Nc2cnn(CCCC(=O)O)c2)c([N+](=O)[O-])c1,3.59
5,C=CCCC(=O)NC1CC(C)(C)Cc2c1cnn2-c1cccc(F)c1 (centres unmarked),-68.4
6,Cc1ccc(C(=O)N2CCN(C34CC5CC(CC(C5)C3)C4)CC2)o1,-29.4
7,COCc1cc(Sc2cccc(Cl)c2Cl)nc(-c2ccccc2)n1,9.15
8,COc1ccc(S(=O)(=O)N(C)c2ccc(C(=O)NC3CC3)cc2)cc1,-12.6
9,OCCC1CN(Cc2ccon2)CCN1Cc1ccccc1 (centres unmarked),9.42
10,N#Cc1ccc(NC(=O)CNc2cc(S(=O)(=O)N3CCOCC3)ccc2NCC2CCCO2)cc1 (centres unmarked),-70
11,O=C(NCc1nc2ccccc2[nH]1)C1=C[C@H](c2coc3ccccc3c2=O)C[C@H](OCc2ccc(CO)cc2)O1,-21.5
12,CCCC/C=C1\CCc2c([nH]c3ccccc23)C1=O,10.1
13,O=C(COc1ncnc2ccc(Br)cc12)NC1CCCC1,2.91
14,O=C(c1ccoc1)N1CCCC(N2CCN(c3ccc(F)cc3)CC2)C1 (centres unmarked),-48.1
15,O=C(CNC(=O)CNC(=O)c1ccc(Cl)cc1Cl)NCc1cccc(Cl)c1,-1.95
16,N#Cc1cc2c(=O)n3ccccc3nc2n(CCCN2CCOCC2)c1=O,-24.3
17,CCOC(=O)c1sc2nc(NC(=O)C(C)(C)C)sc2c1C,-11.7
18,CCOc1ccccc1CN1CCN(CCCn2cccn2)CC1CCO (centres unmarked),-57.4
19,Cc1ccc2nc(N3CCN(c4ccccc4F)CC3)c(C=O)c(=O)n2c1,-70.1
20,O=C(CSc1ncnc2sc3c(c12)CCCC3)c1ccco1,6.66
21,CCN1CCN(C(=O)/C=C/c2ccc(C(C)C)cc2)CC1,-35.2

row,SMILES,"hERG current change (%, negative = inhibition) at 10uM [%]"
1,COc1cc(C(c2nnnn2C(C)(C)C)N2CCN(c3nc4ccccc4s3)CC2)ccc1O (centres unmarked),-28.1
2,COc1ccc(CCNC(=O)c2cccc3c2C(=O)N(C2CCCCC2)C3)cc1OC,-24.1
3,COc1ccc(C(=O)NC(C)c2nnc(SCC(=O)Nc3nc4ccccc4s3)n2C)cc1 (centres unmarked),-59.4
4,COc1ccc(C(N)=O)cc1NC(=O)c1cccc(F)c1,18.9
5,COc1ccc(C)cc1NC(=O)CN1CCN(CC(=O)Nc2ccccc2F)CC1,-48.7
6,CCCCCn1c(CN2CCN(CCO)CC2)nc2c1c(=O)n(C)c(=O)n2C,-17.9
7,CC(=O)Nc1ccc(NC(=O)c2cc(=O)c3ccc(C)cc3o2)cc1,17.4
8,CN1C(=O)C(CC(=O)Nc2ccc(F)cc2)N(CCCc2ccccc2)C1=S (centres unmarked),0.0595
9,O=C(CCN1C(=O)c2ccccc2C1=O)NCCCn1ccnc1,11.3
10,O=C(NCc1ccccc1)C1CCCN(c2ncnc3c2nc2n3CCCCC2)C1 (centres unmarked),-69.1
11,CC1(C)CC(=O)C=C(Nc2ccc([N+](=O)[O-])cc2)C1,-16.6
12,CCOC(=O)N1CCC(N2Cc3cccc(C(=O)Nc4ccc(N(CC)CC)cc4C)c3C2=O)CC1,-7.16
13,O=C(NCS(=O)(=O)c1ccccc1)c1ccccc1,-0.415
14,COc1ccc(Cl)cc1NC(=O)C(C)N1CCN(C/C=C/c2ccccc2)CC1.O=C(O)C(=O)O (centres unmarked),-63.4
15,COc1cc2c(cc1OC)C(C(=O)NCc1cccnc1)C(c1cccnc1)N(C)C2=O (centres unmarked),9.05
16,O=C(NCCCn1ccnc1)/C(=C\c1cccnc1)NC(=O)c1ccccc1Br,5.24
17,CN(CCCCOc1ccc(F)cc1)Cc1ccccc1.O=C(O)C(=O)O,-54.7
18,CC(CS(=O)(=O)c1ccc2c(c1)NC(=O)CS2)C(=O)N1CCN(c2cccc(Cl)c2)CC1 (centres unmarked),-52.1
19,Cc1ccc(CSCCNC(=O)CN(c2cccc([N+](=O)[O-])c2)S(C)(=O)=O)cc1,-53.2
20,CS(=O)(=O)Nc1ccc(C2=NN(C(=O)c3ccco3)C(c3ccc(F)cc3)C2)cc1 (centres unmarked),-81.1
21,Cc1cc(C)c(OCC(=O)NCC(c2ccco2)N2CCCCC2)c(C)c1 (centres unmarked),-52.1

row,SMILES,"hERG current change (%, negative = inhibition) at 10uM [%]"
1,C/C(=N/NS(=O)(=O)c1cc(C)ccc1C)c1ccncc1,11
2,C=CCSc1nnc2n(-c3ccccc3OC)c(=O)c3c4c(sc3n12)CCC4,-64.5
3,O=C(/C=C/c1ccc(Cl)c([N+](=O)[O-])c1)Nc1cccnc1,-17.3
4,CC(C)C(=O)Nc1nnc(SCC(=O)NC2CC2)s1,12.8
5,Cc1nn(C)c(C)c1S(=O)(=O)N1CCCC(C(=O)N2CCN(c3ccccc3)CC2)C1 (centres unmarked),-27.6
6,CC(C)(C)n1nnnc1C(c1cccc(C#N)c1)N1CCN2CCCC2C1 (centres unmarked),4.48
7,CC(=O)N=c1c(C#N)cc2c(=O)n3ccccc3nc2n1Cc1ccccc1,-40.2
8,Cc1cc(C)cc(NC(=O)NC2CCCCCCC2)c1,-5.07
9,CCN(CC)CCCOC(=O)C(OC)(c1ccccc1)c1ccccc1.Cl,-27.9
10,Cl.NC(=NC1CCCCC1)c1ccc(Cl)cc1,-39.2
11,Cc1ccc(NC(=O)c2ccc(OC(=O)c3cc4ccccc4o3)cc2)cc1,8.66
12,COc1ccc(C2CC3(CC(C)(C)NC(SC)=N3)Oc3cc(O)cc(C)c32)cc1.I (centres unmarked),-74.3
13,COc1ccc(OC)c(S(=O)(=O)Oc2ccc(N)c3ccccc23)c1,7.83
14,Cc1ccc(NC(=O)NNC(=O)C2CC(c3cccnc3)=NO2)cc1 (centres unmarked),4.19
15,COC(=O)Cn1c(SCc2ccccc2)nc2ccccc21,-13.8
16,CCOc1cc(/C=C2\SC(=S)N(NS(=O)(=O)c3ccccc3)C2=O)ccc1O,8.33
17,COc1cccc(NC(=O)CN2CCc3ccccc3C2)c1,10.3
18,CC(Oc1ccc2ccc(=O)oc2c1)C(=O)NCCCn1ccnc1 (centres unmarked),28.5
19,Cc1onc(-c2ccccc2Cl)c1C(=O)Nc1ccc(S(=O)(=O)NCC2CCCO2)cc1 (centres unmarked),-10.5
20,COC(=O)c1c(NC(C)=O)sc(C(=O)Nc2ccccc2OC)c1C,16.2
21,O=C1C(=O)N(c2ccccn2)C(c2ccc(Br)cc2)/C1=C(/O)c1ccc(Br)cc1 (centres unmarked),-47.8

row,SMILES,"hERG current change (%, negative = inhibition) at 10uM [%]"
1,COC(=O)C1C2C=CC3(CN(c4cccc(Cl)c4)C(=O)C13)O2 (centres unmarked),2.49
2,O=C(COC(=O)c1cccs1)Nc1cccc(Cl)c1,10.2
3,O=C1c2ccccc2S(=O)(=O)N1CCOc1ccc(F)cc1,-27.6
4,Cc1c(C(=O)Nc2ccc3oc(-c4cccnc4)nc3c2)oc2ccccc12,-16.8
5,CCOC(=O)N1CCC(NC(=O)C2CCCN(C(=O)c3cc4sccc4n3C)C2)CC1 (centres unmarked),-5.34
6,O=C(CN1CC[n+]2c(-c3ccccc3)csc21)c1ccc(Br)cc1.[Br-],-40.6
7,CCCCCCNC(=O)N[C@@H](C(=O)NCCC[C@H]1CN2C(=NC[C@@H]2Cc2ccccc2)N1CCc1cccc(OC)c1)C(C)C,-18.7
8,CN1CCN(c2ncnc3c2cnn3C)CC1,19.5
9,O=C1CCN(C(=O)CCCn2c(=O)oc3ccccc32)CC1,17
10,CCCCNC(=O)N1CCN(C/C=C/c2ccccc2)CC1,-29.9
11,CCN(CC)S(=O)(=O)c1ccc2c(c1)nc(SCc1nc3ccsc3c(=O)[nH]1)n2CC,-30.8
12,C/C(NC(=O)c1ccccc1F)=C1\C(=O)C[C@@H]2[C@H]1C2(C)C,-14.4
13,CC1(C)CC(=O)C=C(N2CCOCC2)C1,15.6
14,Cl.O=C(CCN1CCCCCC1)Nc1ccccc1F,-4.4
15,Cc1ccc2c(c1)N(C(=O)CCC(=O)NCc1ccccn1)CC(C)O2 (centres unmarked),-7.23
16,CC(Oc1ccc(Br)cc1Br)C(=O)NC1CCCC1 (centres unmarked),16.2
17,Cc1cccc(CN2C(=O)[C@@H]3Cc4c([nH]c5ccccc45)C(C)(C)N3C2=O)c1,-0.614
18,COC(=O)c1oc2nc(C)cc(C)c2c1N,-4.33
19,Cc1cc(C)c2c(CN3CCOCC3)cc(=O)oc2c1,-7.28
20,COc1cnc(-c2ccccc2)nc1Oc1cccc(C)c1C,-0.114
